Reference: PubChem BioAssay AID720517 (National Center for Advancing Translational Sciences (NCATS), 2013)
Results filed as inconclusive are left out. A call without a number means that no potency is given here. Activity calls are given as the source filed them. Calls come from the whole dose curve; as a rule, active = well fitted activation curve with a large enough effect; inconclusive = small, poorly fitted or top-dose-only effect; inactive = flat fitted curve, though single readings scatter.

Test: qHTS for Inhibitors of Cell Surface uPA Generation: FP59 Counterscreen for Cherry-picked Compounds
Details: FP59 anthrax toxin cytotoxicity counterscreen, cells; series mostly up to 115 µM
Potency is the fitted concentration of half-maximal effect.

Row | Structure (SMILES) | Potency
1 | CC1CC(C)CN(CCCNC(=O)CN2C(=O)CSc3ccc(S(=O)(=O)N4CCOCC4)cc32)C1 (centres undefined) | inactive
2 | COc1ccc(Cc2nnc(NC(=O)Nc3ccc(F)cc3)s2)cc1 | inactive
3 | CCCOc1ccc(CC2CCC(=O)NC2=O)cc1 (centres undefined) | inactive
4 | CCCCNc1c(-c2ccc(-c3cccc(Cl)c3)cc2)nc2ccccn12 | inactive
5 | CCN(C1CCS(=O)(=O)C1)S(=O)(=O)c1ccc2ccccc2c1 (centres undefined) | inactive
6 | Cc1cccc(/C=N/Nc2cc(N3CCOCC3)nc(N3CCOCC3)n2)c1 | inactive
7 | CCN(CC)CCCNC(=O)c1cn(C)c(=O)c2c1c1ccccc1n2C | inactive
8 | COc1cc(OC)cc(C(=O)NC(C(=O)Nc2ccc3c(c2)CCC3)C(C)C)c1 (centres undefined) | inactive
9 | COc1cc(CCC(=O)OCC(=O)Nc2ccc(C)cc2Br)cc(OC)c1OC | inactive
10 | COC(=O)c1ccc(N2CCN(c3ccccc3)CC2)c(NC(=O)C2CC2)c1 | inactive
11 | C[C@]12CCC(O)CC1CCC1C2CC[C@]2(C)C(c3cc(C(F)(F)F)n[nH]3)CCC12 (some centres undefined) | inactive
12 | CC(=O)c1ccc(N=C2SCCCN2C(=O)C2CCCCC2)cc1 | inactive
13 | Cc1ccc2nc(-c3ccncc3)cc(C(=O)NCCc3ccc(F)cc3)c2c1 | inactive
14 | CCN(CC)CC(=O)Nc1sc2c(c1C(=O)c1ccccc1OC)CCC2 | 16.5 µM (active)
15 | COc1ccc(C(=O)N2CCN(c3ccc(C(C)=O)cc3)CC2)cc1S(=O)(=O)N1CCCC1 | inactive
16 | COc1cc(SC)ccc1C(=O)OCc1nc2ccsc2c(=O)[nH]1 | inactive
17 | COc1cccc(C(=O)Cn2c(NCCCO)nc3ccccc32)c1 | inactive
18 | O=C(O)c1cc(N=Nc2c(O)[nH]c3ccc([N+](=O)[O-])cc23)ccc1Cl | inactive
19 | CNC(=S)N1C2CCCC1CC(NC(=O)c1ccc(F)cc1)C2 (centres undefined) | inactive
20 | COc1cc(NS(=O)(=O)c2ccc(NC(=S)NC(=O)COc3ccccc3OC)cc2)nc(OC)n1 | inactive

Row | Structure (SMILES) | Potency
21 | Cc1ccc(-c2nc(CS(=O)(=O)CC(=O)NCc3cccc(F)c3)c(C)o2)cc1 | inactive
22 | O=[N+]([O-])c1ccc(-c2cn3c(n2)SCC3)cc1 | inactive
23 | CCCCN(CC)CCNC(=O)c1cc2cc3ccc(Cl)cc3nc2o1 | inactive
24 | Cc1nc2ccccc2c2oc(C(=O)Nc3ccc4c(c3)OCCO4)cc12 | inactive
25 | COc1ccc(-c2cc3nc(-c4ccccc4)cc(N4CCCC(O)C4)n3n2)cc1 (centres undefined) | inactive
26 | Cc1cc(=O)[nH]c2c(C)cc(S(=O)(=O)Nc3ccc(O)cc3)cc12 | inactive
27 | CCOC(=O)Cc1csc(NC(=O)Nc2cccc(OC)c2)n1 | inactive
28 | C[C@H]([C@H](O)c1ccccc1)N(C)C(=O)CN | inactive
29 | CCCC1=NN(C(=O)Cc2ccc(OC)cc2)C(O)(C(F)(F)F)C1 (centres undefined) | inactive
30 | Cc1ccc(S(=O)(=O)NNC(=O)c2ccc(F)cc2)cc1 | inactive
31 | Cc1ccc(S(=O)(=O)N2CCC(C(=O)OC(C)C(=O)NC3CCCCC3C)CC2)cc1 (centres undefined) | inactive
32 | O=C(c1cc(COc2ccc(F)cc2Cl)on1)N1CCCCCC1 | inactive
33 | Cc1ccnc(NC(=O)CCNS(=O)(=O)c2ccc(C)c(C)c2)c1 | inactive
34 | CCOCc1nnc(NC(=O)C2CCN(C(=O)C3CC(=O)N(c4ccc(C)cc4)C3)CC2)s1 (centres undefined) | inactive
35 | COCCN(C(=O)c1ccccc1OC)c1nnc(C)s1 | inactive
36 | O=C(NCCCn1ccnc1)C(=O)NCC(c1cccnc1)N1CCN(c2ccc(F)cc2)CC1 (centres undefined) | inactive
37 | CC(=O)Oc1ccccc1C(=O)Nc1ccccc1C(=O)N1CCCC1 | inactive
38 | Cc1ccn(CCC(=O)N2CCc3ccccc32)n1 | inactive
39 | CC(C)(C)OC(=O)N(Cc1ccccc1)Cc1ccccc1OCc1cccc(NC(=O)C2CC2)c1 | inactive
